# HSP90 inh – HSP90 inhibitors, primary screen, cell lysate, luminescence; Heat shock protein HSP 90 (rabbit reticulocyte lysate; luciferase refolding); Rabbit reticulocyte lysate, luciferase refolding luminescence, 3 h; inhibition, % at 5.6 µM; actives 0.91% (n = 290,000); AID 1789, 2009;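 active = inhibition above the screen-wide mean plus 3 SD, computed separately per campaign, cut at about 16% in these data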;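 note: 0% = DMSO wells and 100% = 60 µM geldanamycin wells; inhibitors lower the luminescence because luciferase stays unfolded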
# HSF-1 act – HSF-1 activators, primary screen, NIH3T3-HGL cells, MG132 stress, luminescence, single point; actives 1.7% (n = 300,000); activation, % at 9 µM; NIH3T3-HGL HSF-1 luciferase reporter, 8 h; 100% = twice DMSO control signal;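 active = mean replicate activation of at least 50% with a set share of replicates each reaching 50%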;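 note: 0% = median of the neutral control wells and 100% = twice that signal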
# LMP1 NFkB inh – EBV LMP1-driven NF-kappaB luciferase reporter inhibitors, primary screen, cell-based, luminescence, single point; inhibition, % at 12.5 µM; actives 0.69% (n = 350,000); AID 504558, 2011; LMP1-induced NF-kappaB luciferase reporter cells; in the data active = inhibition above about 41%;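 note: 0% = neutral control wells and 100% = reference inhibitor control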
# TWEAK-Fn14 inh – inhibitors of TWEAK-Fn14 signaling, primary screen, luciferase reporter cells, uHTS; TWEAK-stimulated Fn14 reporter cells, luciferase luminescence, 8 h; inhibition, % at 10 µM; actives 2% (n = 360,000); in the data active = inhibition above about 50%
# TROY signal inh – inhibitors of TROY-driven NF-kB signaling, primary screen, Q293 LMP1-TROYcd cells, NF-kB luciferase, uHTS | actives 0.98% (n = 360,000) | inhibition, % at 10 µM | Q293 LMP1-TROYcd NF-kB luciferase reporter, 4 h;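 active = compounds whose plate-normalised and pattern-corrected inhibition of the luciferase reporter signal at the single screening dose is 50% or more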
# HSF1 inhib – HSF1 inhibitors in luciferase reporter cells, primary screen, cell-based, NIH3T3, luminescence. NIH3T3-HGL HSE-luciferase, MG132-induced, luminescence 8 h; hits give low values. actives 0.77% (n = 300,000). activity change, negative = inhibition, % at 7.5 µM (by protocol). AID 2098, 2009;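 active = more than half of replicate wells show activity change below -50%, luminescence cut by over half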;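 note: luciferase reports HSF-1 transcriptional activity via heat shock element; 0% = median of DMSO wells and -100% = zero luminescence signal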
# * marks the source's active call; other numbers are inactive results; . = no result shown. The list is not random: actives were taken first. Their share in the collection is about 4.7%.
SMILES,HSP90 inh,HSF-1 act,LMP1 NFkB inh,TWEAK-Fn14 inh,TROY signal inh,HSF1 inhib
CCOC(=O)C1CN(C(=O)OCC)CC1=NNC(N)=O (stereo not given),.,.,-2,-15,-10,.
COc1ccc(S(=O)(=O)N2CCOC2CNC(=O)C(=O)NCc2ccc3c(c2)OCO3)cc1C (stereo not given),.,.,-2,-6,8,.
O=C(Nc1ccc2c(c1)OCO2)C1CCCN(c2nc3ccccc3s2)C1 (stereo not given),0,77*,2,-1,35,32
CN1C(=O)C(=O)/C(=C(/O)c2ccc(Br)cc2)C1c1ccc(Cl)cc1 (stereo not given),3,6,4,95*,-10,6
CCCCN1C(=O)C(CC(=O)NCc2cccc3ccccc23)CC(C(=O)N2CCCCCC2)=C1C (stereo not given),.,.,.,-14,-8,.
COc1ccc(N/N=C(\C#N)C(N)=O)cc1,0,8,1,-39,1,2
Cc1c(C(=O)Nc2ccccc2[N+](=O)[O-])csc1-c1ccccc1,2,61*,-38,3,-46,15
O=C(Nc1nc2ccccc2[nH]1)c1ccc([N+](=O)[O-])cc1,3,61*,-1,35,-35,29
Cc1ccc(C2=NNC(c3cccc(F)c3)S2)cc1 (stereo not given),5,.,26,65*,54*,.
CCCNC(=O)NC(=O)CSc1cccc(C(F)(F)F)c1,-1,77*,0,-12,-28,37
CCOC(=O)C(CCCOc1ccc(C)cc1)C(=O)OCC,0,-4,9,-4,-11,15
O=C(c1ccc(COc2ccc(Br)cc2)o1)N1N=C(C(F)F)CC1(O)C(F)F (stereo not given),-2,-44,1,24,36,-28
COc1ccc(C2c3[nH]c4ccccc4c3C[C@H]3C(=O)N(c4ccccc4C(=O)N4CCC(C(=O)O)CC4)C(=O)N23)cc1 (stereo not given in full),0,1,-7,2,-4,5
COc1cccc(CNc2nc3cc(-c4cccc(C(F)(F)F)c4)sc3c(=O)n2C)c1OC,.,.,.,38,10,.
CC(C1CC1)N(Cc1ccccc1)C(=O)NC(=O)c1ccccc1 (stereo not given),-1,-3,-6,-11,7,-1
CSc1ccc(C(=O)N2CCc3ccc(NC(=O)c4ccccn4)cc3C2)cc1,6,-7,-8,-22,-4,18
OC(c1ccc(-c2ccccc2)cc1)c1ncc(-c2cccc(F)c2)[nH]1 (stereo not given),.,.,.,21,21,.
O=C(N/N=C/CCc1ccccc1)c1ccccc1,2,76*,-9,-17,-25,32
CCCOc1ccccc1N/C(=N/c1nc(C)cc(C)n1)NC(=O)COc1ccc(OC)cc1,5,1,24,53*,18,12
Cc1sc2nc(CSc3cccc(C(F)(F)F)c3)[nH]c(=O)c2c1C,-6,82*,6,12,-12,33
CCOC(=O)c1cnc2ccc(C)cc2c1Sc1ccc(F)cc1,-1,60*,-14,27,-38,38
O=C(CCC1CCCCC1)Nc1ccccc1O,0,59*,-8,-15,-62,45
CC1(C)C[C@H](O)[C@]2(CO)[C@H](O)C[C@]3(C)C(=CCC4[C@@]5(C)CC[C@H](O)C(C)(C)C5CC[C@]43C)[C@@H]2C1 (stereo not given in full),.,.,-5,-29,-4,.
Cc1cccc(C=Nc2ccccc2C(N)=O)c1,4,21,1,-12,-11,23
O=C(COc1ccccc1Cl)NCc1ccccc1,1,20,-9,-25,-17,13
COc1ccc(CC(=O)Nc2cccc3ccccc23)cc1OC,1,11,-1,16,0,-1
Nc1cc(=O)[nH]c(SCCSc2ccccc2F)n1,6,20,3,-10,-37,1
Cn1c(N2CCOCC2)nc(-c2ccccc2)c1-c1ccccc1,-2,-77,-7,12,0,-71*

# Screening results as filed in PubChem.
